Screening data deposited in PubChem BioAssay by National Center for Advancing Translational Sciences (NCATS).
NPC1 prom act: activators of NPC1 promoter; Huh7 NPC1 promoter luciferase reporter, 24 h; Potency, µM (top dose mostly 9.22 µM), inactives show at the highest dose activation, actives largely listed as activators; hit rate 2.4% among 320,000; further: % of control where 0% means no effect; nearly all actives have a fitted effect of over 60% in size
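NPC1 promoter–luciferase Huh7 cells; 24 h compound; luminescence.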
SMN2 splice up: SMN2 splice variant enhancement | AID 1458 | Potency, µM (highest dose often 46.1 µM), without a hit: top-dose activity change, positive = activation, most hits filed as activators | HEK293 SMN2-luciferase splicing reporter, luminescence, 30-36 h | hit rate 2.8% among 210,000; further: % of control where 0% means no effect; nearly all actives have a fitted effect of over 55% in size
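HEK293 cells carry an SMN2 minigene-luciferase reporter in which exon 7 inclusion puts luciferase in frame. Cells were seeded at 2000 cells/well, attached for 10-12 hours, then exposed to compounds for 30-36 hours at 37C before ONE-Glo luminescence.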
FLuc counter: firefly luciferase modulation, counter-screen for miR-21 project | P08659 | purified FLuc, Km substrates, luminescence inhibition | Potency, µM (series often up to 57.5 µM), for inactives: top-dose activity change, negative = inhibition, hits mostly inhibitors | hit rate 6.9% among 360,000 | AID 588342;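 further: plate controls were vehicle for no effect and reference inhibitor for full effect; nearly all actives have a fitted effect of over 55% in size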
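Purified P. pyralis luciferase, 10 nM final, with Km-level 10 uM D-luciferin and 10 uM ATP in 50 mM Tris acetate pH 7.5, 10 mM Mg acetate, 0.01% Tween-20, 0.05% BSA; 6-point qHTS titration about 60 µM downward; luminescence read.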
ELG1 DNA repair: inhibitors of ELG1-dependent DNA repair in HEK293T cells. Potency, µM (doses to about 46.1 µM), without a hit: at the highest dose activity change, negative = inhibition, most hits filed as inhibitors. AID 504467. hit rate 2.3% among 330,000. HEK293T ELG1-luciferase reporter, luminescence, 16 h; DNA damage induced by 5-fluorouridine; further: on the % scale 0 is the no-effect control and ±100 the full control effect; nearly all actives have a fitted effect of over 55% in size
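Luminescence from the luciferase reporter, measured 30 min after ONE-Glo reagent at room temperature, was the read-out. Beforehand, 2,000 cells per well were exposed for 16 hr at 37 °C to 5-fluorouridine together with compound or vehicle.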
ELG1 genotoxic: inducers of genotoxicity in HEK293T ELG1-luciferase cells. HEK293T ELG1-luciferase reporter, luminescence, 16 h. Potency, µM (titrated, usually from 46 µM), without a hit: top-dose activity change, positive = activation, usual class: activators. hit rate 1.3% among 330,000. AID 504466; further: % of control where 0% means no effect; nearly all actives have a fitted effect of over 60% in size
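DMSO vehicle served as control against compound-treated ELG1-luciferase HEK293T cells; exposure lasted 16 hr at 37 °C and 5% CO2, followed by ONE-Glo luminescence detection after 30 min.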
Rab9 promoter act: Rab9 promoter activation | AID 485297 | Potency, µM (doses to about 9.22 µM), for inactives: at the highest dose activation, negative = inhibition, actives largely listed as activators | Huh7 Rab9 promoter-luciferase reporter, luminescence, 24 h | hit rate 2.8% among 320,000; further: % of control where 0% means no effect; nearly all actives have a fitted effect of over 60% in size
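Quantitative HTS format; Huh7 Rab9-luciferase reporter cells (1500/well) receive compound 2 h post-plating, incubate 24 h at 37 °C, then get luciferase reagent for 10 min before luminescence reading.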
ELG1 FLuc counter: luciferase inhibition in cell-free luciferin readout for ELG1 hits; cell-free firefly luciferase luminescence counter-screen, ViewLux; hit rate 3% among 350; shares compounds with ELG1 DNA repair; Potency, µM (highest dose often 46.1 µM), without a hit: at the top dose activity change, negative = inhibition, actives largely listed as inhibitors; further: on the % scale 0 is the no-effect control and ±100 the full control effect
ELG1-Luc inh: confirmation of human ELG1-dependent DNA repair inhibitors; shares compounds with ELG1 DNA repair; HEK293T ELG1-luciferase levels, luminescence; cells co-treated with 5-fluorouridine; Potency, µM (highest dose often 46.1 µM), inactives show at the highest dose activity change, negative = inhibition, actives largely listed as inhibitors; hit rate 68% among 670; further: on the % scale 0 is the no-effect control and ±100 the full control effect; nearly all actives have a fitted effect of over 55% in size
Target sequence (Q96QE3 whole entry, looked up): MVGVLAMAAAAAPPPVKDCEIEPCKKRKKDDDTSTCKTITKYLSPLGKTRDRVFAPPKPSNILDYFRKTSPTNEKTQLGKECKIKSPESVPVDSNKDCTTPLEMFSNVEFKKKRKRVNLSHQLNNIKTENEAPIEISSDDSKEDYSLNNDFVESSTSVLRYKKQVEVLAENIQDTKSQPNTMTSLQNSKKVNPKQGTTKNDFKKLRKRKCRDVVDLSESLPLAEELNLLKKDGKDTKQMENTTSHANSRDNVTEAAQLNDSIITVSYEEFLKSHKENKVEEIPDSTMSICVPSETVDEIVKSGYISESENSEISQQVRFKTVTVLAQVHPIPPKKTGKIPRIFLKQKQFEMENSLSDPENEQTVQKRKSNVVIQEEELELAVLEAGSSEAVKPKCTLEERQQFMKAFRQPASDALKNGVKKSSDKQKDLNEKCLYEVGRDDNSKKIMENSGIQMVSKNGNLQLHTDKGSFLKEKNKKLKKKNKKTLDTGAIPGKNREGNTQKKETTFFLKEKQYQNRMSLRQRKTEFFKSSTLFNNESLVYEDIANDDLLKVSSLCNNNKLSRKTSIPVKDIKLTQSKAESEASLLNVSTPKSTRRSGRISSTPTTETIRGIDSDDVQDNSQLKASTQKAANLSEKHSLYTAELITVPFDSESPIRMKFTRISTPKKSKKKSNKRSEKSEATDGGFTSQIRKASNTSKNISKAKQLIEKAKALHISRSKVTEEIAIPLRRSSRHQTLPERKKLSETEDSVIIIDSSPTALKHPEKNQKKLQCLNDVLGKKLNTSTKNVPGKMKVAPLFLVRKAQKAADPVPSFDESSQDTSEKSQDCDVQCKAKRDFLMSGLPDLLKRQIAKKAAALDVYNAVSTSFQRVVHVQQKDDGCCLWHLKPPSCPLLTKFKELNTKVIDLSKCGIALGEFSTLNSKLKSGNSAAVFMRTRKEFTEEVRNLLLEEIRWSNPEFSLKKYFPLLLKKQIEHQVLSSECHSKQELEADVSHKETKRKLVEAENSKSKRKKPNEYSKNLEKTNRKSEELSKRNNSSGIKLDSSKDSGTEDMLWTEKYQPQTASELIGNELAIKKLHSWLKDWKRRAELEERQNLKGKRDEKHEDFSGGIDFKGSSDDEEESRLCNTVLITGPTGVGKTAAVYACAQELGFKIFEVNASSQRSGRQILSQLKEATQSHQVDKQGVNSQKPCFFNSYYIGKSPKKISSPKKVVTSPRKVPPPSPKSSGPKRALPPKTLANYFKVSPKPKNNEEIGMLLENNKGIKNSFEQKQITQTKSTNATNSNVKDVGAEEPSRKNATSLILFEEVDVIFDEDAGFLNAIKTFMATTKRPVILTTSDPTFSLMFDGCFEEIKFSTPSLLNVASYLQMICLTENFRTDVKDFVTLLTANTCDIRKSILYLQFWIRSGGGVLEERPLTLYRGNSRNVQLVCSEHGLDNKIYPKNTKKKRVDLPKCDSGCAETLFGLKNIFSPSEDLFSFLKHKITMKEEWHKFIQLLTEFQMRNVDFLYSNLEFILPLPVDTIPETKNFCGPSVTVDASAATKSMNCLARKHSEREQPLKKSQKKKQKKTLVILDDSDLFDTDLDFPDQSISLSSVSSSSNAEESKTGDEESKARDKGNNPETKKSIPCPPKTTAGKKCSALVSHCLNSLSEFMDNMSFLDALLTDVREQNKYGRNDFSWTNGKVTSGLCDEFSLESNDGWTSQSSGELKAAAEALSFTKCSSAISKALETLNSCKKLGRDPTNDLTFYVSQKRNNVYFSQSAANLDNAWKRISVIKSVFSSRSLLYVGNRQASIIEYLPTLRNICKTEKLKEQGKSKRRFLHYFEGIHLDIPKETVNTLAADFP
ELG1-Luc MMS: confirmation of human ELG1 repair inhibitors, MMS stimulated. AID 624249. shares compounds with ELG1 DNA repair. Potency, µM (top dose mostly 46.1 µM), inactives show top-dose activity change, negative = inhibition, usual class: inhibitors. hit rate 53% among 670. HEK293T luciferase-tagged ELG1 level, MMS stimulated; further: on the % scale 0 is the no-effect control and ±100 the full control effect; nearly all actives have a fitted effect of over 60% in size
ELG1 5FU viab: confirmation of ELG1 repair inhibitors: viability with 5FU. shares compounds with ELG1 DNA repair. cell viability with 5-FU, ELG1-dependent repair. Potency, µM (highest dose often 46.1 µM), inactives show at the highest dose activity change, negative = viability loss, usual class: cytotoxic. 670 tested, under 10 active. AID 624250;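 further: ELG1-luc HEK293T cells cotreated with 5-fluorouridine at 10 µM final; viability measured 16 h after compound addition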
ELG1 MMS cell: confirmation of ELG1 repair inhibitors: viability with MMS | shares compounds with ELG1 DNA repair | Potency, µM (series often up to 46.1 µM), without a hit: at the top dose activity change, negative = viability loss, most hits filed as cytotoxic | hit rate 33% among 670 | Cell viability with MMS, ELG1-dependent DNA repair;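 further: ELG1-luc HEK293T cells co-treated with 10 µM MMS; viability read 16 h after compound addition; on the % scale 0 is the no-effect control and ±100 the full control effect; nearly all actives have a fitted effect of over 60% in size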
Cell viab unstim: counter-screen for ELG1 repair inhibitors: unstimulated cell viability. shares compounds with ELG1 DNA repair. cell viability counter-screen, unstimulated, luminescence. Potency, µM (top dose mostly 45.9 µM), without a hit: top-dose activity change, negative = loss of viability, most hits filed as cytotoxic. hit rate 8% among 900;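 further: compound exposure lasted 16 hours before reading; on the % scale 0 is the no-effect control and ±100 the full control effect; nearly all actives have a fitted effect of over 55% in size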
FLuc enzyme: firefly luciferase inhibition counter-screen; purified firefly luciferase, luminescence counter-screen; Potency, µM (titrated, usually from 57.5 µM), without a hit: top-dose activity, negative = inhibition, most hits filed as inhibitors; shares compounds with ELG1 DNA repair; hit rate 10% among 350; further: on the % scale 0 is the no-effect control and ±100 the full control effect
Starred values were filed as active, the others as inactive; ? = inconclusive; nt = no result shown. A selection: hits, their analogues and other compounds. The true share with any hit is near 9.3%. The call rests on the fitted dose curve; in most records, active means well fitted curve in the direction sought with a large enough effect; inconclusive means small, poorly fitted or top-dose-only effect, or another doubt; inactive means no such curve, though single readings can be large; an effect the other way counts as inactive or inconclusive. Potency means the concentration at half of the fitted maximal effect.

SMILES	NPC1 prom act	SMN2 splice up	FLuc counter	ELG1 DNA repair	ELG1 genotoxic	Rab9 promoter act	ELG1-Luc inh	ELG1-Luc MMS	ELG1 5FU viab	ELG1 MMS cell	Cell viab unstim	others
O=C(Nc1ccc(S(=O)(=O)N2CCOCC2)cc1)c1ccc([N+](=O)[O-])s1	-8%	nt	-1%	2.6µM*	-5%	-4%	2µM*	3.5µM*	?	4.4µM*	?
CC1CCCN(C(=O)CN2C(=O)NC3(CCCCC3C)C2=O)C1 (stereo unspecified)	-2%	nt	-1%	28%	0%	0%	nt	nt	nt	nt	nt
COc1cc(/C=C/C(=O)Nc2ccc3nc4n(c(=O)c3c2)CCCC4)cc(OC)c1OC	-11%	nt	-9%	4.6µM*	-6%	-7%	2.8µM*	10µM*	?	-3%	-15%
COc1cccc([C@@H]2Oc3ccc(OC)cc3C(=O)[C@H]2OC(=O)NS(=O)(=O)c2ccc(C)cc2)c1	nt	11µM*	nt	nt	nt	nt	nt	nt	nt	nt	-2%
COc1ccc(C2=NN(C(=O)COc3ncnc4ccccc34)C(c3ccco3)C2)cc1 (stereo unspecified)	-3%	?	-5%	4.1µM*	2%	-11%	?	-2%	?	9%	8%
COc1cc2cc(C)c(SCC(=O)N3CCOCC3)nc2cc1OC	-1%	nt	-2%	-29%	6%	-3%	nt	nt	nt	nt	-10%	ELG1 FLuc counter=68%;FLuc enzyme=-8%
Cc1ccc(C)c(N2CCN(C(=O)CCc3nc(-c4cccc(Cl)c4)no3)CC2)c1	nt	nt	nt	?	?	nt	nt	nt	nt	nt	-7%
CCOC(O)[C@H]1N[C@@H](c2ccc(Cl)cc2)[C@@H]([N+](=O)[O-])[C@@H]1c1ccccc1 (stereo partly specified)	1%	-24%	-14%	8%	-1%	2%	nt	nt	nt	nt	nt
Cc1c(NC(=O)CC(C)C)cccc1-c1nc2cccnc2s1	nt	nt	-6%	nt	nt	nt	nt	nt	nt	nt	nt
CCNc1nc(NCC)nc(OCCNS(=O)(=O)c2cc(C)ccc2C)n1	-1%	-16%	9%	?	-2%	-3%	nt	nt	nt	nt	nt
C=CCOc1ccc(/C=N/NC(C)=O)cc1OCC	0%	-2%	-1%	4%	1%	-6%	nt	nt	nt	nt	nt
